Values joined by “and” are separate entries in the source; they are usually repeats but may differ in a detail not shown here. Identical values can stand only once. Compounds without any hit were thinned out: in the full panel of roughly 83,000, 20% have a hit.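 48-hour exposure, single concentration, 96-well plates; percent growth endpoint where 0 means no net growth. Active: below 10.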 A number with no mark means an inactive call. Active and inactive are the calls of the source.
These molecules were tested on ACHN renal (assay: NCI-60 one-dose screen, 48 h (100 = growth as untreated, 0 = no growth, -100 = all killed)). Conditions: 10 µM unless noted.

SMILES	growth
Cn1c(-c2ccccc2)cc(=O)cc1-c1ccccc1	0.204% (active)
O=C1C2=C(Nc3cc(Cl)ccc3N2)OC1c1c[nH]c2ccc(COc3ccccc3)cc12 (stereo not drawn)	60%
COc1ccc(S(=O)(=O)c2ccc(F)cc2)cc1	103%
CCOP(=O)(OCC)/C(C#N)=C/c1c(C)[nH]c2ccccc12	102%
COc1ccc(CCNC(=S)NN)cc1OC	102%
CS(=O)(=O)OCC1NC(=O)C(COS(C)(=O)=O)NC1=O (stereo not drawn)	93.7% and 85.9%
COc1cc(NCCCCCCCNC(C)C)c2nccc(C)c2c1	91.8% and 67.3%
N=c1sc2ccccc2n1CC(=O)O	105%
O=C1C=CC(=O)N1Cc1ccco1	5.76% (active)
N=C(N)N1CCc2ccccc2C1	101%
Cc1ccc(C(=O)c2ccc(C)cc2)cc1	99.8% and 107%
COC(=O)c1ccccc1Cl	106%
O=C(Nc1ccccc1)OCC(CN1CCCCC1)OC(=O)Nc1ccccc1 (stereo not drawn)	72.9% and 92.8%
N=C(N=C(N)N)N1CCOCC1	103%
Cc1cc2nc3ccc(=[N+](C)C)cc-3sc2cc1N	-73.1% (active) and 9.45% (active)
O=C1C=CC(n2cc(F)c(=O)[nH]c2=O)O1 (stereo not drawn)	56.5%
O=C1CCC(=O)N1CC1CC2CCC1C2 (stereo not drawn)	100% and 92.2%
NCCSSC/C=C\CSSCCN	110%
COC(=O)c1nc(N)nc(C(=O)OC)c1C(=O)c1cccc2ccccc12	106%
COc1ccc(COC=O)cc1	110%

SMILES	growth
CCCCNC(=O)c1ccccc1C	104%
CC(=O)c1cccc(OC(=O)c2ccccc2)c1	109%
CCNC1=CC(=O)c2ncccc2C1=O	59%
O=C(/C=C/C=C/c1ccc2c(c1)OCO2)N1CCCCC1	106%
CCN(CC)Cc1cc2[nH]c3c4ccc(Cl)cc4ncc3c2cc1OC	83.7% and 73.4%
C/C=C/C(=O)OCCCCCCCCCCCC	103%
COc1ccc(CCn2cnn3c(=O)c4ccccc4nc3c2=O)cc1OC	101% and 109%
N#Cc1c[nH]n2ccnc12	112%
NC1=NC(c2ccccc2)N=C(Nc2ccccc2)N1 (stereo not drawn)	97.9% and 84.1%
Cc1nc(Nc2ccc(Cl)cc2)c2cnn(-c3ccccc3)c2n1	105%
CC(C)(C)C1=CC(=O)C(C(C)(C)C)=CC1=O	94.5% and 114%
CC1(C)OC(=O)C(=Cc2ccc(C#N)cc2)C(=O)O1	108% and 98.1%
COC(=O)CCOc1ccccc1	91.8%
Cc1cc(-c2ccc(N=Nc3c(C)nn(-c4ccc(S(=O)(=O)O)cc4)c3O)c(C)c2)ccc1N=Nc1ccc(O)c(C(=O)O)c1	98%
OCc1ccccc1F	6.49% (active)
O=C(O)c1cc(=O)[nH]c(=O)[nH]1	94.7% and 95.2%
O=C(O)c1cccc(Br)c1	107% and 108%
CCN(CC)C(CC(=O)c1ccccc1)C(=O)c1ccccc1 (stereo not drawn)	71.2%
O=S(=O)(O)c1ccc2cc(O)ccc2c1	106%

These molecules were tested on CAKI-1 renal in the same assay as above. Conditions: 10 µM unless noted.

SMILES	growth
Cn1c(-c2ccccc2)cc(=O)cc1-c1ccccc1	83.6%
O=C1C2=C(Nc3cc(Cl)ccc3N2)OC1c1c[nH]c2ccc(COc3ccccc3)cc12 (stereo not drawn)	52.1%
COc1ccc(S(=O)(=O)c2ccc(F)cc2)cc1	108%
CCOP(=O)(OCC)/C(C#N)=C/c1c(C)[nH]c2ccccc12	51%
COc1ccc(CCNC(=S)NN)cc1OC	108%
CS(=O)(=O)OCC1NC(=O)C(COS(C)(=O)=O)NC1=O (stereo not drawn)	97% and 91.3%
COc1cc(NCCCCCCCNC(C)C)c2nccc(C)c2c1	87.7% and 45.5%
N=c1sc2ccccc2n1CC(=O)O	97.8%
O=C1C=CC(=O)N1Cc1ccco1	40%
N=C(N)N1CCc2ccccc2C1	74.5% and 101%
Cc1ccc(C(=O)c2ccc(C)cc2)cc1	93.4%
COC(=O)c1ccccc1Cl	99.6%
O=C(Nc1ccccc1)OCC(CN1CCCCC1)OC(=O)Nc1ccccc1 (stereo not drawn)	71.6% and 86%
N=C(N=C(N)N)N1CCOCC1	94.8% and 103%
Cc1cc2nc3ccc(=[N+](C)C)cc-3sc2cc1N	12% and 27.6%
O=C1C=CC(n2cc(F)c(=O)[nH]c2=O)O1 (stereo not drawn)	46.5%
O=C1CCC(=O)N1CC1CC2CCC1C2 (stereo not drawn)	67.2% and 91.1%
NCCSSC/C=C\CSSCCN	101%
COC(=O)c1nc(N)nc(C(=O)OC)c1C(=O)c1cccc2ccccc12	96.3%
COc1ccc(COC=O)cc1	102%

SMILES	growth
CCCCNC(=O)c1ccccc1C	96.5%
CC(=O)c1cccc(OC(=O)c2ccccc2)c1	91.1%
CCNC1=CC(=O)c2ncccc2C1=O	55.8%
O=C(/C=C/C=C/c1ccc2c(c1)OCO2)N1CCCCC1	92.6% and 106%
CCN(CC)Cc1cc2[nH]c3c4ccc(Cl)cc4ncc3c2cc1OC	31.9% and 81.3%
C/C=C/C(=O)OCCCCCCCCCCCC	101%
COc1ccc(CCn2cnn3c(=O)c4ccccc4nc3c2=O)cc1OC	111% and 97.8%
N#Cc1c[nH]n2ccnc12	104%
NC1=NC(c2ccccc2)N=C(Nc2ccccc2)N1 (stereo not drawn)	74.2% and 93.8%
Cc1nc(Nc2ccc(Cl)cc2)c2cnn(-c3ccccc3)c2n1	96.3%
CC(C)(C)C1=CC(=O)C(C(C)(C)C)=CC1=O	90.7%
CC1(C)OC(=O)C(=Cc2ccc(C#N)cc2)C(=O)O1	102% and 99.3%
COC(=O)CCOc1ccccc1	86.3%
Cc1cc(-c2ccc(N=Nc3c(C)nn(-c4ccc(S(=O)(=O)O)cc4)c3O)c(C)c2)ccc1N=Nc1ccc(O)c(C(=O)O)c1	100%
OCc1ccccc1F	18.7%
O=C(O)c1cc(=O)[nH]c(=O)[nH]1	94.9% and 119%
O=C(O)c1cccc(Br)c1	102% and 99%
CCN(CC)C(CC(=O)c1ccccc1)C(=O)c1ccccc1 (stereo not drawn)	101%
O=S(=O)(O)c1ccc2cc(O)ccc2c1	99.5%

From PubChem BioAssay (NCI)
